Experimental data as given in PubChem BioAssay (NCATS).
Inconclusive results are not listed. Values without a mark were called inactive. Calls of active or inactive are those of the source. Calls follow the shape of the dose curve; as a rule, active = well fitted inhibition curve with a large enough effect; inconclusive = small, poorly fitted or top-dose-only effect; inactive = flat fitted curve, though single readings scatter.

system: MCC-26; test: qHTS assay to identify novel small-molecules to repurpose for Merkel cell carcinoma treatment (AID 1296009); conditions: MCC and control cell lines, CellTiter-Glo viability, 72 h; series mostly up to 46 µM; activity change, negative = cytotoxicity: at the top concentration; also: nearly all actives have a fitted effect of over 60% in size
Text: MCC is a rare and aggressive neuroendocrine skin cancer with limited treatment options. Approximately 80% of MCCs have the Merkel cell polyomavirus (MCPyV) DNA integrated into the host genome (virus-positive: VP-MCC) and viral oncogenes drive oncogenesis. The remaining MCCs are virus-negative (VN-MCC) and are caused by UV mutagenesis. To identify novel treatments for VP-MCC and/or VN-MCC we screened three VP-MCC cell lines (WAGA, MKL-1, MKL-2), three VN-MCC cell lines (MCC-13, MCC-26, UISO), and four immortalized, non-transformed control cell lines (HaCaT, HEK293T, CRL7250, NIH-3T3) against ~2,400 compounds in the NCGC Pharmaceutical Collection (NPC) and ~1,900 compounds in the Mechanism Interrogation PlatE (MiPE). Using cell viability as a readout (CellTiter-Glo assay) we found both overlapping and distinct drugs that can be repurposed for the treatment of VP-MCC and VN-MCC.
A high-throughput screen was conducted in 1536-well white flat bottom plates (Corning) on a Kalypsys robotic system. Cell lines WAGA, MKL-1, MKL-2, MCC-13, MCC-26, UISO, HaCaT, HEK293T, CRL7250, and NIH-3T3 were screened against 2 small molecule annotated drug libraries NPC and MIPE in dose response (8 and 11 pt. respectively) measuring cell viability after 72 hours of incubation. […] A 1,536 pintool (Kalypsys) was used to transfer 23 nL of compound in DMSO to the 1,536-well assay plates. After 72 hr incubation at 37 degree celsius, 2.5 uL of CellTiter-Glo (Promega) was dispensed into each well using a BiorapTR. Plates were incubated at room temperature for 10 min, transferred to a ViewLux (PerkinElmer) and the luminescence was recorded using an exposure time of 2 seconds. Relative luminescence units (RLUs) were normalized to in-plate controls (no cells as a positive (cytotoxicity) control, DMSO as negative control) and the normalized data was processed using NCATS in-house software.
% is scaled to controls: 0 for no effect and ±100 for the full control effect; potency is read from the fitted curve at half-maximal effect.

Compound | activity change, negative = cytotoxicity | Potency
O=C(Oc1ccccc1C(=O)O)c1ccccc1O | 11.2% | 
O=C(CCCN1CCN(c2ccccn2)CC1)c1ccc(F)cc1 | -4.57% | 
CCCCN(CCCC)CC(O)c1cc(Cl)cc2c1-c1ccc(Cl)cc1/C2=C/c1ccc(Cl)cc1 (stereo not given) | 4.22% | 
NCCNCCNCCNCCN | -6.59% [at 9.22 µM] | 
Nc1ccc(S(=O)(=O)Nc2ccc(Cl)nn2)cc1 | 0.546% | 
Nc1cc(=O)[nH]c(N)n1 | 5.57% | 
CC(O)COc1ccccc1 (stereo not given) | 13.4% | 
CCCc1c(OCCCCc2nn[nH]n2)ccc(C(C)=O)c1O | -1.59% | 
N[C@@H](CSSC[C@H](N)C(=O)O)C(=O)O | 1% [at 0.597 µM] | 
CN(C)CCC=C1c2ccccc2CCc2ccccc21 | -11% | 
CC1=C(CC(=O)O)c2cc(F)ccc2/C1=C\c1ccc(S(C)(=O)=O)cc1 | -3.38% | 
CSc1ccc2c(c1)C(N1CCN(C)CC1)Cc1ccccc1S2 (stereo not given) | -4.77% | 
COc1cc(C(=O)N2CCOCC2)cc(OC)c1OC | -1.85% | 
O=c1cc(CO)occ1O | 10.2% | 
C#CCN(C)Cc1ccccc1 | 7.33% | 
Cc1ncc(COP(=O)(O)O)c(C=O)c1O | 5.55% | 
Oc1ccc(C(O)CNCCCCCCNCC(O)c2ccc(O)c(O)c2)cc1O (stereo not given) | 0.582% | 
CCCCN1CCCC[C@H]1C(=O)Nc1c(C)cccc1C | -2.78% | 
Cc1c(O)cccc1C(=O)N[C@@H](CSc1ccccc1)[C@H](O)CN1C[C@H]2CCCC[C@H]2C[C@H]1C(=O)NC(C)(C)C | -10.8% | 
CCOc1ccc2ccccc2c1C(=O)N[C@@H]1C(=O)N2[C@@H]1SC(C)(C)[C@@H]2C(=O)O | 11.4% | 

Compound | activity change, negative = cytotoxicity | Potency
CC1=C(C/C=C(\C)CCC[C@H](C)CCC[C@H](C)CCCC(C)C)C(=O)c2ccccc2C1=O | 2.37% | 
CC(=O)c1ccc2c(c1)N(CCCN(C)C)c1ccccc1S2 | -8.74% | 
NC(CSCC(=O)O)C(=O)O (stereo not given) | 3.43% | 
Cc1cc2nc3c(=O)[nH]c(=O)nc-3n(C[C@H](O)[C@H](O)[C@H](O)CO)c2cc1C | 8.88% [at 16.1 µM] | 
CCn1cc(C(=O)O)c(=O)c2cnc(N3CCNCC3)nc21 | 4.43% | 
Cc1cc(C(C#N)c2ccc(Cl)cc2)c(Cl)cc1NC(=O)c1cc(I)cc(I)c1O (stereo not given) | -1.36% | 
CCCCCCCCCCCCCCCCCCOCC(O)CO (stereo not given) | 5.52% | 
COc1ccccc1O | 9.17% [at 92.7 µM] | 
COc1ccc2c(c1)C(=O)N(CCc1ccc(S(=O)(=O)NC(=O)NC3CCCCC3)cc1)C(=O)C2(C)C | -6.33% | 
Cc1ncc([N+](=O)[O-])n1CC(O)CCl (stereo not given) | -2.92% | 
NC(=O)c1ncn([C@@H]2O[C@H](CO)[C@@H](O)[C@H]2O)c1N | 8.71% | 
NS(=O)(=O)c1cc2c(cc1C(F)(F)F)NC(Cc1ccccc1)NS2(=O)=O (stereo not given) | 13.3% | 
CC(C(O)c1ccc(O)cc1)N1CCC(Cc2ccccc2)CC1 (stereo not given) | 0.31% | 
CC(C)c1c(C(=O)Nc2ccccc2)c(-c2ccccc2)c(-c2ccc(F)cc2)n1CC[C@@H](O)C[C@@H](O)CC(=O)O |  | 23.7 µM (active)
O=C1OC(OC(=O)c2cccnc2Nc2cccc(C(F)(F)F)c2)c2ccccc21 (stereo not given) | 2.64% | 
CN(C)CCCO[C@@H]1[C@H]2OC(C)(C)O[C@H]2O[C@@H]1C(O)CO (stereo not given in full) | 9.06% | 
NC(=O)NC(=O)Cc1ccccc1 | -3.67% | 
O=c1[nH]cnc2c1ncn2[C@@H]1O[C@H](CO)[C@@H](O)[C@H]1O | 21.9% | 
CCCCN(CCCC)CCCOC(=O)c1ccc(N)cc1 | 5.36% | 
CCCCC(CC)COC(=O)c1ccccc1O (stereo not given) | 6.46% | 
